A selection: hits, their analogues and other compounds. The true share with any hit is near 11%.
Pf growth 48h = P. falciparum growth inhibition at 48 hours (one generation). P. falciparum luciferase growth in erythrocytes, 48 h. Potency, µM (titrated, usually from 28.7 µM), inactives show top-dose activity change, negative = inhibition, hits mostly inhibitors. 5.9% of 310,000 active. AID 504832; also: potency is read from the fitted curve at half-maximal effect; % is scaled to controls: 0 for no effect and ±100 for the full control effect
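Luminescence readout; reporter = integrated firefly luciferase in P. falciparum. RBC culture at 2% hematocrit, 0.1% parasitemia final, 37 C/5% CO2; decreased signal taken as growth inhibition.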
AMA1 RON2 block = AMA1-RON2 (P. falciparum) interaction inhibition | Potency, µM (titrated, usually from 58.2 µM), for inactives: at the top dose activity change, negative = inhibition, most hits filed as inhibitors | AID 720542 | AlphaScreen AMA1-biotinylated RON2 peptide binding | 0.2% of 360,000 active;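 also: potency is read from the fitted curve at half-maximal effect; 0% = vehicle wells and -100% = peptide control; nearly all actives have a fitted effect of over 45% in size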
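AMA1 (3D7) with his tag at 25 nM final met compounds first, then biotinylated RON2 peptide at 25 nM; detection used donor plus acceptor beads, 10 µg/mL apiece, read by AlphaScreen after 30 min at room temperature.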
NS1 inh = inhibitors of influenza NS1 protein function. Potency, µM (titrated, usually from 46.1 µM), for inactives: top-dose activity, positive = more growth. 0.4% of 270,000 active; calls by dose curve; also: potency is read from the fitted curve at half-maximal effect; actives are rising curves; nearly all actives have a fitted effect of over 50% in size
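Recovery from NS1-induced slow growth read by OD600 in budding yeast switched to galactose assay medium (pH 6.0, -URA) at 1:100 dilution. Compound 23 nl per well; the matching strain lacking NS1 serves as control.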
Pf growth 96h = P. falciparum growth inhibition at 96 hours. P. falciparum luciferase reporter growth, 96 h. Potency, µM (top dose mostly 28.7 µM), inactives show at the highest dose activity change, negative = inhibition, hits mostly inhibitors. 6.9% of 320,000 active. AID 504834; also: potency is read from the fitted curve at half-maximal effect; % is scaled to controls: 0 for no effect and ±100 for the full control effect
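P. falciparum expressing integrated firefly luciferase, in erythrocytes at 2% hematocrit, 0.05% parasitemia, incubated with compounds 96 h at 37 C, 5% CO2. Growth inhibition read as loss of luminescence; two-generation exposure targets delayed-death apicoplast inhibitors.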
Sm TGR block = blocks Schistosoma mansoni thioredoxin glutathione reductase; purified TGR, DTNB reduction, TNB absorbance 405 nm; 3% of 360,000 active; Q962Y6; Potency, µM (series often up to 114 µM), inactives show top-dose activity change, negative = inhibition, usual class: inhibitors; AID 485364; also: potency is read from the fitted curve at half-maximal effect; % is scaled to controls: 0 for no effect and ±100 for the full control effect; nearly all actives have a fitted effect of over 60% in size
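First, TGR (20 nM dispensed) and NADPH were mixed with compound. Second, a 15 min room-temperature incubation followed. Third, further NADPH and then DTNB were added to start the reaction. Finally, TNB absorbance was monitored kinetically.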
NS1 inh valid = validation of influenza NS1 protein function inhibitors. shares compounds with NS1 inh. influenza NS1 function cell assay, 15-point titration. activity change, negative = inhibition, % at 32.9 µM. 1,400 tested, under 10 active. AID 492980; calls by dose curve; also: 0% is about no effect
PR8 titer = influenza virus titer reduction, NS1 project; 30% of 95 active; virus titer (log TCID50), log10 TCID50 at 5 µM; shares compounds with NS1 inh; MDCK infected influenza A/PR/8/34, virus titer TCID50; active compounds read low; AID 504647; call rule not given here
Numbers without * were called inactive; ? = inconclusive; nt = no result shown; [ ] = another dose, or the depositor's remark. Unless noted, calls follow the shape of the dose curve; as a rule, active = well fitted curve in the direction sought with a large enough effect; inconclusive = small, poorly fitted or top-dose-only effect, or another doubt; inactive = no such curve, though single readings can be large; an effect the other way counts as inactive or inconclusive.

SMILES | Pf growth 48h | AMA1 RON2 block | NS1 inh | Pf growth 96h | Sm TGR block | NS1 inh valid | others
O=c1cc(O)c2sc(Nc3ccc(F)cc3)nc2[nH]1 | ? | -3% | 13µM* | 113% | -13% | 1
O=C(C1CCCN(S(=O)(=O)Cc2ccccc2)C1)N1CCC(Cc2ccccc2)CC1 (stereo not given) | nt | -9% | -46% | ? | -18% | nt
COc1ccc(C=C(c2nc3ccccc3s2)c2nc3ccccc3s2)cc1O | ? | -25% | 16µM* | ? | -10% | -12
OCCNc1ncnc2c1ncn2[C@H]1CN(C2CCCC2)C[C@@H](CO)O1 | nt | 21% | nt | nt | nt | nt
CN1/C(=C/c2cc[n+](C)c3ccccc23)C=Cc2ccccc21 | ? | -27% | nt | -28% | -31% | nt
COc1ccc(-c2cnnn2-c2ccc(NC(=O)c3ccc(S(=O)(=O)N4CCCCC4)cc3)cc2)cc1OC | 4.1µM* | -12% | 5µM* | 1.5µM* | 5% | 31 | PR8 titer=7.3*
Cn1cc(CN2CCC(CO)CC2)c(-c2ccc(Oc3ccccc3)cc2)n1 | -7% | 10% | 3% | 24% | nt | nt
Cc1cc(C)cc(OCC(=O)NC(Cc2c[nH]c3ccccc23)C(=O)O)c1 (stereo not given) | nt | nt | nt | nt | 1% | nt
COc1ccc(C2(CNC(=O)CCC(=O)O)CCCC2)cc1 | 1% | 10% | 13µM* | nt | 5% | 9
Cn1cccc1Cc1nnc(SCC(=O)Nc2ccccc2F)n1CCc1ccccc1 | 13µM* | -1% | 7.1µM* | -2% | -26% | -4
Cc1ccc(-c2nc(CS(=O)(=O)CC(=O)NC3CCCCC3C)c(C)o2)cc1 (stereo not given) | nt | -2% | 3.2µM* | 63% | 35µM* | -26
COc1cccc(OCCCn2ccnc2)c1 | 43% | -2% | -9% | 10% | 0% | nt
O=C(CNS(=O)(=O)c1ccc(F)cc1)Nc1ccc(C(F)(F)F)cc1 | nt | 4% | 2% | 4% | -3% | nt
O=C(CCCCCN1C(=O)c2ccccc2C1=O)Nc1ccccc1 | nt | -2% | -46% | -7% | 3% | nt
COc1ccc(C2NC(C(=O)O)Cc3c2[nH]c2ccccc32)cc1OC (stereo not given) | 23% | 8% | ? | nt | -27% | 8
Cc1cccc(CC(=O)Nc2cc(=O)n(C)c(=O)n2C)c1 | ? | -2% | ? | ? | -7% | -7
COc1ccccc1-c1ccc(SCC(=O)NC2CCCC2)nn1 | 6% | 9% | nt | -9% | 6% | nt
CC1Oc2ccccc2N(CC(=O)N2CCc3ccccc32)C1=O (stereo not given) | -3% | -28% | -5% | -17% | -6% | nt
Cc1ccccc1C1C2=C(Nc3[nH]n(-c4ccccc4)c(=O)c31)c1ccccc1C2=O (stereo not given) | ? | nt | 11µM* | ? | -11% | -22
COc1cc2nc(SCC(=O)NCCc3ccccc3)n(Cc3ccco3)c(=O)c2cc1OC | -5% | 17% | 2.5µM* | ? | ? | -3
COc1ccc(O)c(CN2CCN(CCCc3ccccc3)C(CCO)C2)c1 (stereo not given) | ? | 1% | 2% | ? | -9% | nt
O=C(COc1cc(O)c2c(=O)cc(-c3ccccc3)oc2c1)c1ccccc1 | 40% | -3% | 16% | 23% | 5% | nt
COc1ccccc1NC(=O)C1CCCN(S(=O)(=O)c2cnc[nH]2)C1 (stereo not given) | nt | 3% | -9% | 0% | 7% | nt
COc1ccc(N(C)S(=O)(=O)c2cccc(C(=O)N3CCN(S(=O)(=O)c4ccc(C)cc4)CC3)c2)cc1 | 5.9µM* | -16% | 11µM* | 2.6µM* | -2% | 4
Nc1c(N(Cc2ccco2)C(=O)c2ccc(Cl)cc2)c(=O)[nH]c(=O)n1Cc1ccccc1 | ? | -1%[11.6 µM] | nt | -24% | -28% | nt
SMILES | Pf growth 48h | AMA1 RON2 block | NS1 inh | Pf growth 96h | Sm TGR block | NS1 inh valid | others
CCOc1ccc(/C=N/NC(=O)Cc2csc(Nc3cccc(C(F)(F)F)c3)n2)cc1 | 9.3µM* | -4% | 10µM* | nt | 23% | -26
COc1cccc(-c2nc(N3CCC(C)CC3)c3ccccc3n2)c1O | -9% | -21% | 20µM* | 32% | 10% | -29
O=C1c2ccccc2C(=O)N1c1nc2nccc(-c3ccccc3)n2n1 | 30% | 25% | ? | nt | -27% | 8
Oc1cccc2c(-c3nn[nH]n3)ccnc12 | ? | nt | nt | ? | 0% | nt
COC(CNC(=O)C(=O)NCC1OCCN1S(=O)(=O)c1ccccc1)OC (stereo not given) | nt | -7% | nt | nt | nt | nt
Cn1cc(C(=O)NCCc2ccccc2)c(=O)c2cc(S(=O)(=O)N3CCCCC3)ccc21 | nt | nt | nt | nt | 8% | nt
Clc1cccc(-c2cc3nc4c(c(N5CCNCC5)n3n2)CCCC4)c1 | 87% | nt | 4% | -6% | 0% | nt
CCOc1ccc2ncc(S(=O)(=O)c3ccccc3)c(N3CCN(c4ccccc4)CC3)c2c1 | nt | -14% | nt | nt | nt | nt
O=C(C(=O)c1ccc(O)c(O)c1)c1ccc(O)c(O)c1 | nt | 24% | nt | nt | nt | nt
CN(C)c1ccccc1C(=O)c1ccccc1N(C)C | 67% | -20% | 8.9µM* | nt | -12% | 5
O=C(COC(=O)c1ccc(Cl)cc1[N+](=O)[O-])NNC(=O)c1cccs1 | ? | 46% | nt | -15% | 56µM* | nt
COc1ccc(C(=O)Nc2nc3ccccc3s2)cc1 | 169% | 3% | -80% | 0% | 10% | nt
COCCN(C(=O)c1ccc(-c2ccc([N+](=O)[O-])cc2)o1)c1c(N)n(CC(C)C)c(=O)[nH]c1=O | 11% | -18% | nt | 2% | -1% | nt
CC(=O)N1CCCc2cc(S(=O)(=O)N3CCCC(C(=O)N4CCN(c5ccccc5)CC4)C3)ccc21 (stereo not given) | ? | -1% | ? | 0% | 0% | nt
C=C1C(=O)C=C[C@]2(C)C[C@@H]3OC(=O)[C@](C)(O)[C@H]3C[C@@H]12 | 12µM* | 1% | ? | 15µM* | -33% | 0
Cc1cc(C(=O)NCCc2ccc(S(N)(=O)=O)cc2)c(C)o1 | 18% | -16% | -4% | 1% | 1% | nt
COc1ccc([C@H]2[C@H](C(=O)C(C)(C)C)N3N=Cc4ccccc4C3[C@]23N=C(c2ccccc2)OC3=O)cc1 (stereo not given in full) | 13µM* | -5% | 2µM* | 9.3µM* | 1% | -10
COc1ccccc1NC(=O)C1=C(C)Nc2nc(CCCO)nn2C1c1cccc(O)c1 (stereo not given) | nt | nt | nt | nt | -1% | nt
Cc1ccc([N+](=O)[O-])cc1N(CC(=O)Nc1ccc(S(=O)(=O)Nc2cccc(C(F)(F)F)c2)cc1)S(C)(=O)=O | 3% | ? | 16µM* | -14% | 4% | 10

From PubChem BioAssay
